The assay deals with V-C8 + BRCA2 (BRCA2-proficient hamster cells). Description: normalised cell viability (fraction of plate median); higher = more viable cells (less toxic). As to conditions: 5 µM. In short, it runs like this: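 Library drugs, held as 10 mM stocks in DMSO, were diluted to 5 μM in 100 μl medium and added to 96-well plates of V-C8 hamster cells, either lacking BRCA2 or with BRCA2 restored, 24 h after seeding. Plates ran for 3 days (screen 1) or 6 days (screen 2), alongside solvent-only wells. Viability came from a resazurin readout, median-plate normalised, as the mean of triplicate wells.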

Where a name gives a salt, the structure may show the parent alone. ± gives the standard deviation of the averaged measurements. In all, about 1,300 compounds were measured (“normalised cell viability”: median about 1, lowest 2% from about 0.15 on). This is one part of a sample in which the lowest values are shown more often than they occur.

In the case of `COC(=O)Nc1nc2cc(C(=O)c3cccs3)ccc2[nH]1` [Nocodazole], the normalised cell viability stood at 0.143 ± 0.0097 (treatment time: 3 days) and 0.132 ± 0.01 (treatment time: 6 days).

Turning to `COc1cccc2c1C(=O)c1c(O)c3c(c(O)c1C2=O)C[C@@](O)(C(=O)CO)C[C@@H]3O[C@H]1C[C@H](N)[C@H](O)[C@H](C)O1` [Doxorubicin hydrochloride], the normalised cell viability is 0.12 ± 0.0088 (treatment time: 3 days) and 0.122 ± 0.0099 (treatment time: 6 days).

Consider `CN1CCN(CCCN2c3ccccc3Sc3ccc(S(=O)(=O)N(C)C)cc32)CC1` [Thioproperazine dimesylate], for which the normalised cell viability was 0.884 ± 0.11 (treatment time: 3 days) and 0.834 ± 0.039 (treatment time: 6 days).

In the case of `CCCN(CCC)C(=O)C(CCC(=O)O)NC(=O)c1ccccc1` (stereo not drawn) [Proglumide], the normalised cell viability runs as follows: (treatment time: 3 days) 0.993 ± 0.11; (treatment time: 6 days) 0.986 ± 0.14.

Consider `O=C1c2c(O)cccc2Cc2cccc(O)c21` [Anthralin], for which the normalised cell viability amounted to 0.979 ± 0.036 (treatment time: 3 days) and 0.978 ± 0.018 (treatment time: 6 days).

As to `O=C1CC2(CCCC2)CC(=O)N1CCCCN1CCN(c2ncccn2)CC1` [Buspirone hydrochloride], the normalised cell viability stood at 0.997 ± 0.038 (treatment time: 3 days) and 1.083 ± 0.0083 (treatment time: 6 days).

With `CN1CCC(OC(c2ccccc2)c2ccccc2)CC1` [Diphenylpyraline hydrochloride], the normalised cell viability is, setting by setting: (treatment time: 3 days) 0.976 ± 0.11; (treatment time: 6 days) 1.04 ± 0.037.

As to `CC(=O)N(CC(O)CN(C(C)=O)c1c(I)c(C(=O)NCC(O)CO)c(I)c(C(=O)NCC(O)CO)c1I)c1c(I)c(C(=O)NCC(O)CO)c(I)c(C(=O)NCC(O)CO)c1I` (stereo not given) [Iodixanol], the normalised cell viability is, setting by setting: (treatment time: 3 days) 0.975 ± 0.053; (treatment time: 6 days) 1 ± 0.059.

Take `COC(=O)Nc1nc2cc([S+]([O-])c3ccccc3)ccc2[nH]1` (stereo not given) [Oxfendazol]: the normalised cell viability came to 0.74 ± 0.055 (treatment time: 3 days) and 0.827 ± 0.05 (treatment time: 6 days).

As for `Cc1cc2cc3c(C)cc(=O)oc3c(C)c2o1` [Trioxsalen], the normalised cell viability (treatment time: 3 days) is 0.991 ± 0.036 and the normalised cell viability (treatment time: 6 days) came to 0.818 ± 0.12.

`CC1(C)OC(=O)NC1=O` [Dimethadione]: the normalised cell viability came out at 1.08 ± 0.064 (treatment time: 3 days) and 0.964 ± 0.043 (treatment time: 6 days).

With `Nc1ccc(C(=O)NCC(=O)O)cc1` [Aminohippuric acid], the normalised cell viability is, setting by setting: (treatment time: 3 days) 1.04 ± 0.027; (treatment time: 6 days) 1.11 ± 0.076.

On to `OCC(O)CN1CCN(c2ccccc2)CC1` (racemic) [Dropropizine (R,S)], for which the normalised cell viability runs as follows: (treatment time: 3 days) 1.07 ± 0.041; (treatment time: 6 days) 0.9583 ± 0.0092.

`CCN(CC)CCOC(=O)C1(c2ccc([N+](=O)[O-])cc2)CCCC1` [Nitrocaramiphen hydrochloride]: the normalised cell viability runs as follows: (treatment time: 3 days) 1.06 ± 0.024; (treatment time: 6 days) 1.038 ± 0.0056.

As for `CN(C/C=C/C#CC(C)(C)C)Cc1cccc2ccccc12` [Terbinafine], the normalised cell viability by setting is: (treatment time: 3 days) 0.206 ± 0.0049; (treatment time: 6 days) 0.339 ± 0.031.

For `CN(C)CCN(Cc1cccs1)c1ccccn1` [Methapyrilene hydrochloride], the normalised cell viability (treatment time: 3 days) turned out to be 1.12 ± 0.021 and the normalised cell viability (treatment time: 6 days) was 1.04 ± 0.042.

`COc1cc([C@@H]2c3cc4c(cc3[C@@H](O[C@@H]3O[C@@H]5CO[C@@H](C)O[C@H]5[C@H](O)[C@H]3O)[C@H]3COC(=O)[C@H]23)OCO4)cc(OC)c1O` [Etoposide]: the normalised cell viability by setting is: (treatment time: 3 days) 0.141 ± 0.0097; (treatment time: 6 days) 0.15 ± 0.017.

As to `COc1ccc2[nH]cc(CCNC(C)=O)c2c1` [Melatonin], the normalised cell viability is 1.22 ± 0.097 (treatment time: 3 days) and 0.928 ± 0.048 (treatment time: 6 days).

Consider `CC[C@H](C)C(=O)O[C@H]1C[C@H](O)C=C2C=C[C@H](C)[C@H](CC[C@@H](O)C[C@@H](O)CC(=O)O)[C@H]21` [Pravastatin], for which the normalised cell viability by setting is: (treatment time: 3 days) 0.969 ± 0.14; (treatment time: 6 days) 1.02 ± 0.089.

For `O=C(O)CCc1nc(-c2ccccc2)c(-c2ccccc2)o1` [Oxaprozin], the normalised cell viability was determined as 1.06 ± 0.11 (treatment time: 3 days) and 1.12 ± 0.078 (treatment time: 6 days).

For the compound `COC(=O)Nc1nc2cc(C(=O)c3ccccc3)ccc2[nH]1` [Mebendazole], the normalised cell viability reads like this: (treatment time: 3 days) 0.163 ± 0.013; (treatment time: 6 days) 0.151 ± 0.0072.

`CNC[C@H](O)[C@@H](O)[C@H](O)[C@H](O)CO` [Meglumine]: the normalised cell viability reads like this: (treatment time: 3 days) 0.938 ± 0.094; (treatment time: 6 days) 0.983 ± 0.037.

Turning to `COc1nc(C)nc(Cl)c1NC1=NCCN1` [Moxonidine], the normalised cell viability by setting is: (treatment time: 3 days) 1.014 ± 0.0037; (treatment time: 6 days) 0.9963 ± 0.0028.

On to `Cc1c(Cl)cccc1Nc1ncccc1C(=O)O` [Clonixin Lysinate], for which the normalised cell viability runs as follows: (treatment time: 3 days) 0.938 ± 0.067; (treatment time: 6 days) 0.983 ± 0.046.

For the compound `Cc1cc(-c2ccccc2)nnc1NCCN1CCOCC1` [Minaprine dihydrochloride], the normalised cell viability runs as follows: (treatment time: 3 days) 1.1 ± 0.02; (treatment time: 6 days) 1.03 ± 0.048.

Turning to `O=C(Nc1ccc([N+](=O)[O-])cc1Cl)c1cc(Cl)ccc1O` [Niclosamide], the normalised cell viability is 0.139 ± 0.0082 (treatment time: 3 days) and 0.127 ± 0.0065 (treatment time: 6 days).

Take `CCCOc1ccc2[nH]c(NC(=O)OC)nc2c1` [Oxibendazol]: the normalised cell viability is, setting by setting: (treatment time: 3 days) 0.18 ± 0.0021; (treatment time: 6 days) 0.194 ± 0.0035.

In the case of `Cc1onc(-c2ccccc2)c1C(=O)N[C@@H]1C(=O)N2[C@@H]1SC(C)(C)[C@@H]2C(=O)O` [Oxacillin sodium], the normalised cell viability turned out to be 1.04 ± 0.042 (treatment time: 3 days) and 0.989 ± 0.025 (treatment time: 6 days).

`CC(C)COCC(CN(Cc1ccccc1)c1ccccc1)N1CCCC1` (stereo not drawn) [Bepridil hydrochloride]: the normalised cell viability (treatment time: 3 days) worked out at 0.938 ± 0.069 and the normalised cell viability (treatment time: 6 days) stood at 0.828 ± 0.035.

In the case of `Cn1cnc([N+](=O)[O-])c1Sc1ncnc2[nH]cnc12` [Azathioprine], the normalised cell viability runs as follows: (treatment time: 3 days) 0.93 ± 0.032; (treatment time: 6 days) 0.93 ± 0.045.

Consider `NCCNCCNCCNCCN` [Tetraethylenepentamine pentahydrochloride], for which the normalised cell viability reads like this: (treatment time: 3 days) 0.972 ± 0.03; (treatment time: 6 days) 1.01 ± 0.024.

Regarding `CNNCc1ccc(C(=O)NC(C)C)cc1` [Procarbazine hydrochloride], the normalised cell viability was determined as 0.879 ± 0.049 (treatment time: 3 days) and 0.956 ± 0.099 (treatment time: 6 days).

As to `C[C@@H]1C[C@H]2[C@@H]3C[C@H](F)C4=CC(=O)C=C[C@]4(C)[C@@]3(Cl)[C@@H](O)C[C@]2(C)[C@H]1C(=O)COC(=O)C(C)(C)C` [Clocortolone pivalate], the normalised cell viability runs as follows: (treatment time: 3 days) 1.03 ± 0.27; (treatment time: 6 days) 0.899 ± 0.07.

Regarding `CN(Cc1ccc(C(C)(C)C)cc1)Cc1cccc2ccccc12` [Butenafine Hydrochloride], the normalised cell viability was found to be 1.06 ± 0.05 (treatment time: 3 days) and 0.982 ± 0.048 (treatment time: 6 days).

On to `C=C(NC(=O)C(=C)NC(=O)c1csc(C2=N[C@@H]3c4csc(n4)[C@H]4NC(=O)c5csc(n5)[C@H]([C@](C)(O)[C@@H](C)O)NC(=O)[C@H]5CSC(=N5)/C(=C/C)NC(=O)[C@H]([C@@H](C)O)NC(=O)c5csc(n5)[C@]3(CC2)NC(=O)[C@H](C)NC(=O)C(=C)NC(=O)[C@H](C)NC(=O)[C@H]([C@@H](C)CC)N[C@@H]2C=Cc3c([C@H](C)O)cc(nc3[C@H]2O)C(=O)O[C@@H]4C)n1)C(N)=O` [Thiostrepton], for which the normalised cell viability is 0.135 ± 0.0082 (treatment time: 3 days) and 0.126 ± 0.013 (treatment time: 6 days).

The values above are taken from the supplement of paper PMC6609913.
